Consider 37 compounds from PubChem BioAssay (NCI).

SMILES strings stand for the structures. About 83,000 compounds went through this panel and 20% of them were active in at least one assay; those are over-represented in the sample as a whole.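 Interpretation: 100, growth as untreated; towards 0, rising growth inhibition; 0, no net growth; 0 to -100, cell death. Compounds scoring below 10 were considered active.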 Calls of active or inactive are those of the source.

The test system of the experiment is HL-60(TB) leukemia. The experiment in a line: NCI-60 one-dose screen, 48 h (100 = growth as untreated, 0 = no growth, -100 = all killed). Conditions: 10 µM unless noted.
Turning to `COc1cc(-c2nn(-c3cccc(NC(=O)Nc4cccc(C(F)(F)F)c4)c3)cc2-c2ccncc2)ccc1Cl`, the growth was -18.7% (active).

Take `CCOC(=O)/C=C(/C)Sc1cc(O)c2ccccc2c1O`: the growth is 20.5% (inactive). As for `Cc1cc(NCC(=O)Nc2ccc(-c3nc4ccccc4s3)cc2)no1`, the figure is 96.5% (inactive); as for `CN(C)c1ccc(/C=C/C(=O)c2cccc(Nc3nc(Nc4ccccc4)nc(Nc4ccccc4)n3)c2)cc1`, 99.9% (inactive).

`CC(=O)Nc1ccc(CC#N)cc1Br`: the growth was 123% (inactive). As for `CCN(C(=O)c1ccc2c3c(cccc13)C=C2)c1ccccc1`, the figure is 86.4% (inactive). The value for `COc1ccc(/C=C/C(=O)c2ccc(NC(=O)CSc3nnc(-c4ccc(OC)c(OC)c4)n3-c3ccccc3)cc2)cc1` was 54.8% (inactive); that for `Cc1cn(-c2cc(NC(=O)c3ccc(C)c(Nc4nccc(-c5cccnc5)n4)c3)cc(C(F)(F)F)c2)cn1` was 53.3% (inactive). As for `CCCCOC(OCCCC)c1ccccc1`, the figure is 96.7% (inactive). As to `CCC1NC(=O)C(NC(=O)c2ncccc2O)C(C)OC(=O)C(c2ccccc2)NC(=O)C2CC(=O)CCN2C(=O)C(Cc2ccc(N(C)C)cc2)N(C)C(=O)C2CCCN2C1=O` (configuration not stated) (tested in a mixture with another compound), the growth was 42.5% (inactive). As for `Cc1c(C)n(CC(O)CNC2CCCCC2C)c2ccccc12` (configuration not stated), the figure is -13.8% (active); as for `CC1(C)C(N)=Nc2cc(OCCCN3Cc4ccccc4C3)c(OCC3CC3)cc21`, 36.2% (inactive); as for `NC1=C(c2nn[nH]n2)C(c2ccccc2Cl)c2ccc3ccccc3c2O1` (configuration not stated), 54.3% (inactive). The value for `CCCCc1nc(Cl)c(C2CC(c3ccc(Cl)cc3)=NN2c2cc(Cl)cc(Cl)c2)[nH]1` (configuration not stated) was 35.4% (inactive); that for `Cc1c2c[n+](C(C)C)ccc2c(C)c2c1[nH]c1ccccc12` was 14.4% (inactive); that for `CC1(C=O)NC(=O)NC1=O` (configuration not stated) was 87.5% (inactive). As for `CN1CCN(CCOc2ccc(-c3cnc4c(-c5cccc(F)c5)cnn4c3)cc2)CC1`, the figure is 10.7% (inactive); as for `COc1ccc(/C=C2\C=C(c3ccccc3)N(CCc3ccccc3)C2=O)cc1OC`, 19.6% (inactive); as for `C[N+](C)(CCOC(c1ccccc1)c1ccccc1)CC(=O)OCc1ccccc1`, 100% (inactive). As to `CN(C)c1ccc(C(C#N)(c2ccccc2)c2ccc(N(C)C)cc2)cc1`, the growth was 61.9% (inactive). Turning to `N#Cc1nc(-c2ccc(F)cc2)oc1S(=O)(=O)N1CCOCC1`, the growth was 16% (inactive). As for `Cc1cc2nc(CC(=O)c3cccc([N+](=O)[O-])c3)c(=O)[nH]c2cc1C`, the figure is 93.5% (inactive); as for `O=C1NC(=S)S/C1=C\c1cccc([N+](=O)[O-])c1`, 83.8% (inactive). The value for `COc1ccc(/C(=C2\O[C@@H]([C@H](O)CO)[C@H]3OC(C)(C)O[C@@H]23)c2cc(OC)c(OC)c(OC)c2)cc1O` was -2.8% (active); that for `CN(C)c1ccc(S(=O)(=O)O)cc1` was 128% (inactive); that for `Cn1c(/C=C(\C#N)c2cccc(C(F)(F)F)c2)nc2c(N3CCOCC3)nc(Cl)nc21` was -25.2% (active).

For `Nc1ncnc2[nH]c(=O)[nH]c12`, the growth is 140% (inactive). Consider `COC(=O)CC[C@@H](C)[C@H]1CC[C@H]2[C@@H]3CC[C@@H]4C[C@H](O)CC[C@]4(C)[C@H]3C[C@H](O)[C@]12C`, for which the growth was 96.9% (inactive).

With `FC(F)(F)c1[nH]ncc1-c1nc2c(N3CCCCC3)cc3[nH]ncc3c2c2c1CCCC2`, the growth is -1.46% (active). In the case of `COc1cc(CCN=Cc2ccccc2O)c([N+](=O)[O-])cc1OC`, the growth was 101% (inactive).

On to `COc1cc(/C=C/C(=O)c2ccc(Nc3nc(Nc4ccc(F)cc4)nc(Nc4ccc(Cl)cc4)n3)cc2)cc(OC)c1OC`, for which the growth is -32.1% (active).

As to `c1ccc(-c2nc(N3CCOCC3)c3c4c(sc3n2)CCCCC4)nc1`, the growth was 79.2% (inactive). The value for `CCCCCCCCn1ccc2cc(NC(=O)CN3CCN(c4cc(C)nc(Cl)n4)CC3)ccc21` was 83.3% (inactive). Take `COc1cc(-c2nc3ccc(C)cc3[nH]2)ccc1OCc1nnc(-c2ccc(CC(C)C)cc2)o1`: the growth is 110% (inactive). As for `COc1ccc2c(c1)-c1c(c3cc(OC)ccc3n(CCN(C)C)c1=O)C2=O`, the figure is 18% (inactive); as for `Oc1ccc(N=Nc2ccc(N=Nc3ccccc3)cc2)cc1`, 7.35% (active). Consider `O=C(Nc1cccc(-n2cc(-c3ccncc3)c(-c3ccc(Cl)c(O)c3)n2)c1)c1ccccc1`, for which the growth is 167% (inactive).
